Screening data (PubChem)
Hits are enriched below; roughly 18% of the tested compounds scored in any of these assays.
HepG2 viability – HepG2 cytotoxicity, counter-screen for TGF-b inhibitors | HepG2 CAGA-GFP viability, ATP luminescence, 18 h | Potency, µM (doses to about 46.1 µM), for the others: top-dose activity change, negative = cytotoxicity, hits mostly cytotoxic | hit rate 0.76% among 410,000; also: potency is read from the fitted curve at half-maximal effect
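CellTiter-Glo luminescence gave cytotoxicity after 18 hours at 37 degrees C. The cells were HepG2 CAGA-GFP in 1% FBS DMEM, stimulated with 500 pg/mL TGF-beta after compound addition. %Activity was normalised to no-cell wells (complete cell-killing) and DMSO (no toxicity), and curves were fitted and classified.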
DT40 TDP1 CPT – DT40-hTDP1 cell growth loss with CPT; AID 686979; chicken DT40 Tdp1-/-;hTDP1 cells + 20 nM CPT, ATP luminescence, 48 h; hit rate 12% among 420,000; Potency, µM (series often up to 46.2 µM), for inactives: at the highest dose activity change, negative = growth inhibition, hits mostly inhibitors; also: potency is read from the fitted curve at half-maximal effect; % is scaled to controls: 0 for no effect and ±100 for the full control effect; nearly all actives have a fitted effect of over 55% in size
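Cell growth measured by CellTiter-Glo luminescence after a minimum 48 h, 37 C compound exposure with 20 nM CPT in Tdp1-knockout DT40 cells stably expressing hTDP1, seeded 400/well; qHTS titration format.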
DT40 TDP1 no CPT – qHTS for Inhibitors of human tyrosyl-DNA phosphodiesterase 1 (TDP1): qHTS in cells in absence of CPT; DT40 Tdp1-/- hTDP1 cells, no CPT, ATP luminescence, 48 h; Potency, µM (titrated, usually from 46.2 µM), for inactives: at the highest dose activity change, negative = growth inhibition, actives largely listed as inhibitors; hit rate 15% among 420,000; also: potency is read from the fitted curve at half-maximal effect; % is scaled to controls: 0 for no effect and ±100 for the full control effect; nearly all actives have a fitted effect of over 55% in size
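Seeded 400 DT40-hTDP1 cells/well (vehicle DMSO, no 20 nM CPT); pinned compounds; ≥48 hr at 37 °C; CellTiter-Glo luminescence as viability measure.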
IL-1B inflam inh – blocks inflammasome-driven IL-1 beta release. AID 743279. activity change, % at 57.5 µM. THP-1 LPS/ATP IL-1B secretion, AlphaLISA, 16 h; active compounds read low. hit rate 4.7% among 360,000; in the data active = activity change below about -50%; inconclusive = mostly about -30% to -49%; also: % is scaled to controls: 0 for no effect and ±100 for the full control effect
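Secreted IL-1B measured by AlphaLISA bead assay after 16 h compound exposure of THP-1 cells; compounds (final up to 57.5 uM) added 1 h before LPS (250 ng/mL) and ATP (1.25 mM) stimulation; lower signal means less secretion.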
TDP1 inh – blocks human tyrosyl-DNA phosphodiesterase 1; recombinant TDP1, AlphaScreen DNA substrate cleavage; AID 485290; hit rate 0.28% among 350,000; Potency, µM (series often up to 130 µM), for the others: at the highest dose activity change, negative = inhibition, hits mostly inhibitors; Q9NUW8; also: potency is read from the fitted curve at half-maximal effect; % is scaled to controls: 0 for no effect and ±100 for the full control effect; nearly all actives have a fitted effect of over 40% in size
Target sequence (Q9NUW8 whole entry, looked up): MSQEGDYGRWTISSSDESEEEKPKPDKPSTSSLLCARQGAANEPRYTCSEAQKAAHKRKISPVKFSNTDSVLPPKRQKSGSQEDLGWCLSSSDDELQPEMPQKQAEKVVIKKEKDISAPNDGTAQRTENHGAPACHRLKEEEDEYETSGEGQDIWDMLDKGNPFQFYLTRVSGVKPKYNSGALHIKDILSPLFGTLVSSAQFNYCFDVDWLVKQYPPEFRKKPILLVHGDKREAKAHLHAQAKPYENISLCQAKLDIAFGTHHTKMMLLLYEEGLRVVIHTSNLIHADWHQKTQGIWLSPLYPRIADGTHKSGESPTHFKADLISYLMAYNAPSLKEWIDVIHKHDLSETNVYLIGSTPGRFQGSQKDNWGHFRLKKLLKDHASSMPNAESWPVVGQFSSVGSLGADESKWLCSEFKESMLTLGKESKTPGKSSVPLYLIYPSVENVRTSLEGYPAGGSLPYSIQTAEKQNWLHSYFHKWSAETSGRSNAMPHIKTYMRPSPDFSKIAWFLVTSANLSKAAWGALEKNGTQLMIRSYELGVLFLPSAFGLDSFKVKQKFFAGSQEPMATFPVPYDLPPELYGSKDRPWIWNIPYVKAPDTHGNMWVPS
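Tdp1 1 nM final; 15 min RT w/ cpd; substrate 15 nM, 5 min; beads 10 ug/ml, 10 min; AlphaScreen read. Neg ctrl: no enzyme.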
TGFb SMAD3 inh – TGF-b pathway inhibition. Potency, µM (titrated, usually from 46.1 µM), for inactives: top-dose activity, negative = inhibition, hits mostly inhibitors. hit rate 1.2% among 410,000. HepG2 CAGA-GFP TGF-b/SMAD3 reporter, GFP fluorescence, 18 h; TGF-beta stimulated, 500 pg/mL final; also: potency is read from the fitted curve at half-maximal effect; % is scaled to controls: 0 for no effect and ±100 for the full control effect; nearly all actives have a fitted effect of over 65% in size
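TGF-beta reporter screen: HEPG2 CAGA-GFP, 1% FBS, 500 pg/mL TGF-beta final, 18 h; per-cell GFP summed per well; curves fitted and categorized by class.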
* = called active by the depositor; ? = inconclusive; . = not tested or not shown; ! = not confirmed by another sample; [ ] = dose if it differs, or a comment. Unless noted, calls follow the shape of the dose curve; as a rule, active = well fitted curve in the direction sought with a large enough effect; inconclusive = small, poorly fitted or top-dose-only effect, or another doubt; inactive = no such curve, though single readings can be large; an effect the other way counts as inactive or inconclusive.

SMILES	HepG2 viability	DT40 TDP1 CPT	DT40 TDP1 no CPT	IL-1B inflam inh	TDP1 inh	TGFb SMAD3 inh
CCOC(=O)C1CCCN(C(=O)c2cc(Nc3ccc(OC)cc3)nc3ccccc23)C1 (configuration not stated)	-19.1%	20.6µM*	14.6µM*	-0.7	6.1%	13.9%
CCOc1ccccc1NC(=S)N(CCCN1CCOCC1)Cc1cn(C)c2ccccc12	-5.5%	16.4µM*	?	-10.9	0.0%	0.0%
CN(C)CC1CCCCC1OC(=O)/C=C/c1ccc(Cl)cc1Cl (configuration not stated)	-37.4%	?	?	-79.3*	5.0%	2.3%
NC(=O)c1ccccc1NC(=O)C(c1ccccc1)c1ccccc1	3.1%	?	29.1µM*	-7.2	.	-2.3%
Cc1nnc2c(N3CCN(c4ccccc4)CC3)nc3ccc(C(=O)c4ccccc4)cc3n12	-4.2%	7.3%	-10.8%	.	0.0%[12.3 µM]	-15.7%
CCCCC(CC)CNC(=O)c1[nH]c(C)c(C(C)=O)c1C (configuration not stated)	-30.1%	?	23.1µM*	24.9	3.7%	-6.5%
CCN1CCN(Cc2ccc(NC(=O)c3cc(NC(=O)c4cncc(-c5cccs5)c4)cc(OC)c3)cc2C(F)(F)F)CC1	14.1µM*!	16.4µM*	7.31µM*	-103.5*!	.	14.1µM*
O=C(COC(=O)c1cc(S(=O)(=O)N2CCOCC2)c(Cl)cc1Cl)c1ccc[nH]1	-26.7%	-7.4%	20.4%	-99.1*	-0.5%	-12.7%
CC1(Oc2ccccc2)CCN(Cc2ccc(-c3ccccn3)cc2)C1 (configuration not stated)	-42.2%	?	?	-17.6	.	-23.5%
CCOc1ccccc1NC(=O)c1sc2nc3n(c(=O)c2c1C)CCCCC3	-12.0%	-11.2%	-25.2%	.	2.6%	?
Cc1ccc2cc(C)c3nnc(SCC(=O)NCc4ccco4)n3c2c1	-5.2%	2.5%	-6.9%	-20.6	50.1µM*	-8.3%
Cc1nnc(NC(=O)CSc2nc3c(c(=O)n2CCc2ccccc2)SC(C)C3)s1 (configuration not stated)	-0.3%	-20.9%	-15.6%	2.8	2.1%	-13.9%
CC(=O)N1c2ccccc2C(C)=CC1(C)C	-23.8%	-18.4%	-17.5%	15.0	5.0%	-4.9%
COc1ccccc1OCCCCn1ncc2ccc(OC)c(OC)c2c1=O	-21.7%	?	?	38.6	.	1.0%
CC(C)N(C(=O)CSc1cn(CC(=O)N2CCCCCC2)c2ccccc12)C(C)C	-23.5%	?	18.4µM*	.	0.0%	12.6µM*
O=C(Nc1ccccc1)O[C@@H]1C[C@H]2CCC(=O)N3CC[C@@H](C1)[C@@H]23	13.9%	?	11.2µM*	.	.	8.3%
c1ccc2c(Nc3ccc(N4CCOCC4)cc3)nc(N3CCOCC3)nc2c1	-25.1%	?	20.6µM*	-70.3*	.	-8.6%
Cn1c(-n2cccc2)c(-c2c(-c3ccc(F)cc3)[nH]c3c2c(=O)[nH]c(=O)n3C)c(=O)[nH]c1=O	-1.4%	0.2%	-5.0%	.	-2.6%	-1.1%
COCCNc1oc(-c2ccc(Cl)cc2)nc1C#N	67.7%	0.9%	-3.8%	-55.9*	2.0%	17.6%
CCCn1c(C2CCCN2c2nc(-c3ccc(C)cc3)cs2)nc2ccccc21 (configuration not stated)	-25.8%	?	?	27.2	.	-23.4%
CCOc1cc(/C=C2\SC(=S)N(N3CCOCC3)C2=O)ccc1O	-11.3%	-2.8%	-20.8%	4.2	.	-6.6%
Cc1ccc(NC(=O)c2ccoc2C)cc1C	-42.5%	?	?	-5.9	3.4%	-10.9%
COc1ccccc1C(=O)Nc1ccccc1OCc1cc(=O)n2cc(C)sc2n1	-4.1%	-9.9%	?	.	6.4%	0.9%
